# Source: PubChem BioAssay AID738 (SRMLSC, 2007)
# The whole screen tested about 98,000 compounds, of which about 4,900 (5%) were called active. The full list was thinned out, with actives kept by preference. Unmarked numbers belong to inactive results. No stated cut-off is given here; in the data, active means inhibition above about 30%; inactive means the rest.
# Experiment: growth inhibition of yeast control strain, primary screen, counter-screen for post-Golgi transport modulator project (AID 738)
# Conditions: efflux-deficient yeast background strain, growth absorbance A615, 16 h; at 10 µM; active compounds read high
row,Compound,inhibition
1,CN(C)/C=C/C(=O)c1ccccc1F,36.4% (active)
2,COc1ccccc1NC(=S)NC(=O)C(C)C,12.3%
3,CCN(Cc1cc2cc(C)ccc2[nH]c1=O)S(=O)(=O)c1ccccc1,32.2% (active)
4,O=C(CNC(=O)Cc1ccccc1)NCC(=O)OCC(=O)c1ccccc1Cl,13.6%
5,O=C(CNC(=O)OCc1ccccc1)Oc1cc2oc(=O)cc(-c3ccccc3)c2cc1Cl,34.6% (active)
6,O=C(CC(O)(C(F)(F)F)C(F)(F)F)Nc1ccc(Cl)c(Cl)c1,96.9% (active)
7,OC(COc1ccc2ccccc2c1)CN1CCOCC1 (stereo unspecified),15.5%
8,Clc1ccc(-n2nnnc2CN2CCCCC2)cc1Cl,-0.16%
9,CCOc1c2ccc(C(=O)NC3CCCc4ccccc43)cc2nn1CC (stereo unspecified),-2.36%
10,CC(=O)OCc1cc2cc(C)ccc2[nH]c1=O,-5.13%
11,Cn1c(=O)n(C)c2cc(S(=O)(=O)N3CCCc4ccccc43)ccc21,-3.51%
12,O=C(Nc1ccccc1N1CCCCC1)c1cccc(F)c1,31.6% (active)
13,CS(=O)(=O)N(CC(=O)Nc1ccc(F)cc1F)c1cccc([N+](=O)[O-])c1,-6.14%
14,O=C(Nc1ccc(Oc2ccccc2)cc1)c1ccco1,-0.32%
15,CCOC1CS(=O)(=O)CC1OCC (stereo unspecified),8.62%
16,Cc1ccc(NC(=O)COc2ccc(-n3ccnc3)cc2)cc1Cl,34.5% (active)
17,CCOC(=O)C1=C(CN2CCc3ccccc32)NC(=O)NC1c1cccc([N+](=O)[O-])c1 (stereo unspecified),1.33%
18,Cc1ccc(C(=O)c2c(NC(=O)c3ccccc3)sc(C)c2C)cc1,4.53%
19,O=C(Nc1ccccc1)c1ccccc1NC(=O)C(F)(F)F,10.5%
20,O=C(/C=C/c1ccccc1)N/C(=C/c1ccccc1)C(=O)Nc1ccccc1O,18%
21,CCOc1ccc(C(CCc2ccccc2)NC(=O)c2ccc(OC)c(OC)c2)cc1OCC (stereo unspecified),-3.35%

row,Compound,inhibition
1,CC(C)C(=O)OCC(=O)Nc1ccc2c(c1)CCC2,3.52%
2,O=C(CCCCn1c(=O)[nH]c2ccccc2c1=O)NCc1ccc2c(c1)OCO2,1%
3,COc1ccccc1N1CCN(C(=O)CN(Cc2ccc(Cl)cc2)S(C)(=O)=O)CC1,1.33%
4,O=C(Nc1cccc2ncccc12)C(Cl)(Cl)Cl,8.77%
5,O=C1/C(=C/c2cccs2)CCc2ccccc21,12.8%
6,CCN(CC)c1nc(-c2ccccc2)cc(C(F)(F)F)c1C#N,13.7%
7,Fc1ccccc1/C=C1\CCCC2=C1Nc1ncnn1C2c1ccccc1F (stereo unspecified),35.8% (active)
8,Cc1noc(C)c1S(=O)(=O)N(CC(=O)NCc1ccc(Cl)cc1)c1ccc2c(c1)OCO2,4.52%
9,Cc1ccc(C(=O)N2CCN(C(=O)N3CCOCC3)CC2)cc1,-1.43%
10,CC(C)N(c1ccccc1)c1ncnc(NCCC(=O)O)c1[N+](=O)[O-],5.97%
11,Cc1ccc2c(c1)c1ncn(CCC3=CCCCC3)c(=O)c1n2C,21.9%
12,CNC(=O)c1csc(-c2ccccc2)n1,-5.25%
13,COc1ccc(-c2csc(N3CCN(Cc4ccc5c(c4)OCO5)CC3)n2)cc1,-2.01%
14,CCOC(=O)c1cccc(NC(=O)CN(c2ccc(C)cc2)S(=O)(=O)c2c(C)noc2C)c1,26.9%
15,CC(C)n1c(C(O)c2ccccc2)nc2ccccc21 (stereo unspecified),1.26%
16,CC(Oc1ccc2ccccc2c1)C(=O)NNC(=S)NC(=O)c1ccco1 (stereo unspecified),96.2% (active)
17,Cc1ccc2c(c1)-c1c(ssc1=S)C(C)(C)N2C(=O)CN1C(=O)c2ccccc2C1=O,60.3% (active)
18,O=C(CCn1c(=S)[nH]c2ccccc2c1=O)NCCCN1CCCC1=O,18.7%
19,Cc1cccc(NC(=S)Nc2ccc(Br)cc2)c1,0.28%
20,CCOc1c2ccc(C(=O)NCc3ccc4c(c3)OCO4)cc2nn1C,24.1%
21,CC1CCN(c2nc3c(c(=O)[nH]c(=O)n3C)n2CCCc2ccccc2)CC1,30.6% (active)

row,Compound,inhibition
1,O=C(Cn1cnc2ccccc2c1=O)NCC1COc2ccccc2O1 (stereo unspecified),-2.34%
2,CCOc1cc2[nH]c(=S)n(CCN3CCCCC3C)c(=O)c2cc1OCC (stereo unspecified),-3.72%
3,CCOC(=O)c1ccc(N2C(=O)CC(N3CC(C)OC(C)C3)C2=O)cc1 (stereo unspecified),7.03%
4,O=C(CC12CC3CC(CC(C3)C1)C2)Nc1ccc2c(c1)COC2=O,42.7% (active)
5,COc1ccc(C2CC(c3ccc(C)cc3)Nc3ncnn32)cc1 (stereo unspecified),0.32%
6,CCC(C)(C)n1nnnc1C(c1cccs1)N1CCN(Cc2ccccc2)CC1 (stereo unspecified),3.99%
7,c1cnc(Nc2nc(-c3ccc4ccccc4c3)cs2)nc1,2.57%
8,O=C(Nc1ccccc1)O/N=C1\CCCCC1c1ccc([N+](=O)[O-])cc1[N+](=O)[O-] (stereo unspecified),47.9% (active)
9,Fc1ccc(-n2c(Cc3ccccc3)nnc2SCc2nc(-c3ccc(Cl)cc3)no2)cc1,46.4% (active)
10,COC(=O)Cc1cc(=O)oc2c(C)c(O)ccc12,7.59%
11,Cn1c2ccccc2n2c(=O)c(=O)n(CC(=O)c3ccc(F)cc3)nc12,3.79%
12,CC(C)(C)c1cc2cccnc2n1Cc1cccc(F)c1,-2.87%
13,COc1ccccc1N1CCN(C(=O)c2cc(-c3ccc(Cl)c(Cl)c3)on2)CC1,2.68%
14,CCOc1ccc(-n2c(N)c(C(=O)NCC3CCCO3)sc2=S)cc1 (stereo unspecified),3.93%
15,CCCc1nc2ccccc2c(C(=O)OCC(=O)c2ccc3c(c2)NC(=O)CO3)c1CC,2.23%
16,COc1cccc(-c2nc(S(=O)(=O)c3ccccc3)c(N3CCOCC3)o2)c1,15.6%
17,COCc1cc(C)nc2sc3c(=O)n(-c4cccc5ccccc45)nnc3c12,21.1%
18,COc1ccccc1Oc1ccc(S(=O)(=O)Nc2cccnc2)cc1,0.59%
19,Cc1cc2ccccc2n1CCNC(=O)COc1ccc2ccccc2c1,44.7% (active)
